Measured values reported in PubChem BioAssay (EPA / NIEHS).
Activity calls are given as the source filed them. The calls were made as follows: active = hit-call score of the fitted dose curve at least 0.9, where 1 is the maximum; inactive = score below 0.9.

What was measured:
TTR (gene 7276) = assay: CCTE_GLTED_hTTR_0.125uM: CCTE's human Transthyretin (hTTR) Inhibition Assay, with 0.125uM TTR, Great Lakes Toxicology and Ecology Division (GLTED) Lab (AID 2284431);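 also: hits lower the fluorescence signal relative to DMSO baseline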
In short: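 Cell-free displacement of ANSA probe from 0.125uM TTR after 2 h incubation with chemical. Fluorescence read at 380 nm excitation/475 nm emission; loss of signal relative to DMSO indicates T4-site displacement.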

[1] = CCTE_Deisenroth_DEVTOX-GLR_Pluri_CellCount: Viability Assessment in CCTE's DevTox GLR-Pluri Assay Evaluation of Total Cell Counts, Deisenroth Lab (AID 2284430)
In short: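 RUES2-GLR human pluripotent cells, seeded 24 h, then differentiated 48 h with two chemical exposures 24 h apart; 10-point series 1 nM - 200 uM. Fixed, nuclear-stained, imaged (5 fields/well); nuclei count as % change vs 0.2% DMSO.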

SMILES | AC50 (TTR (gene 7276)) | outcome [1]
CCCCCCCCCCCC(=O)N(C)CC(=O)O | 21.4 µM (active) | –
Oc1ccccc1Cc1ccccc1O | 3.62 µM (active) | –
COc1ccc(-c2coc3cc(O)cc(O)c3c2=O)cc1 | 0.335 µM (active) | –
CCCCCCOc1ccc(N)cc1 | 21.2 µM (active) | –
Oc1ccc(-c2ccccc2)c(Cl)c1 | 0.0353 µM (active) | –
O=C(Oc1ccccc1)c1ccccc1O | 4.91 µM (active) | –
CCCCCC[C@@H](O)C/C=C\CCCCCCCC(=O)OCC(O)CO (some centres not stated) | 13.5 µM (active) | –
O=C(OCCc1ccccc1)c1ccccc1 | 20.9 µM (active) | –
CCCCCCCCCCCCc1ccc(O)cc1 | 1.62 µM (active) | –
CCCCCCCOC(=O)c1ccc(O)cc1 | 1.42 µM (active) | –
CC(C)(c1ccccc1)c1ccc(Nc2ccc(C(C)(C)c3ccccc3)cc2)cc1 | 20.2 µM (active) | –
CC1(C)[C@@H]2CC[C@@]1(C)C(=O)C2 | – | inactive
O=C(OCc1ccccc1)c1ccc(O)cc1 | 0.322 µM (active) | –
Cc1ccc(C)c(OCCCC(C)(C)C(=O)O)c1 | 0.499 µM (active) | –
COc1ccc(C(=O)c2ccccc2)c(O)c1 | 6.35 µM (active) | –
CC1=NN(c2ccc(S(=O)(=O)O)cc2)C(=O)C1N=Nc1ccccc1 (configuration not stated) | 5.69 µM (active) | –
O=S(=O)(O)c1ccc(N=Nc2c(O)ccc3ccccc23)cc1 | 0.258 µM (active) | –
